Only some compounds are listed: those with a hit (about 6.3% of all), similar ones and a draw of the others.
Spn DPM-DC inh = blocks S. pneumoniae diphosphomevalonate decarboxylase; AID 556; purified DPM-DC, PK/LDH coupled NADH fluorescence; 65,000 compounds, 0.49% hits; calls only at 10 µM;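 active = the 320 compounds with the highest percent inhibition in the single-dose primary screen, excluding strongly autofluorescent ones, cut at about 32% in these data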;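 note: kinetic rate of NADH fluorescence loss reporting ADP formed by the decarboxylase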
NADH enzymes = blocks coupling enzymes of NAD/NADH assays; coupled PK/LDH NADH assays, four targets; IC50, µM (titrated, usually from 10 µM), without a hit: top-dose inhibition; 65,000 compounds, 0.02% hits;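 active = single-dose screening hits from any of four coupled enzyme assays that gave an IC50 when retested across doses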;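 note: the DPM-DC format reads NADH fluorescence rather than 340 nm absorbance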
Abs 340nm = compounds absorbing at 340 nm; AID 708; 65,000 tested, under 10 active; fold change at 10 µM; compound absorbance at 340 nm, fold over control;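 active = at 10 µM dose, initial 340 nm absorbance at least 2 fold that of control wells; inactive = change under 2 fold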;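 note: initial absorbance extrapolated from kinetic A340 decline of NADH oxidation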
Spn MK inh = inhibitors of Streptococcus pneumoniae mevalonate kinase | purified MK, PK/LDH-coupled NADH absorbance 340 nm | inhibition, % at 10 µM | 65,000 compounds, 0.48% hits | AID 555;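 active = ranked among the strongest by inhibition in the single 10 µM screen, a fixed top-ranked set picked for dose follow-up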
Fluor 339 460 = intrinsic fluorescence of library compounds, ex339/em460 – biochemical, MLSMR library, data from DPM-DC assay, artefact control, profiling panel | 65,000 compounds, 5.5% hits | fluorescence fold increase at 10 µM | compound autofluorescence, ex339/em460 nm, NADH buffer; active compounds read high; 1 = no-compound wells, NADH background;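 active = at 10 µM, mean starting fluorescence two-fold or more over control wells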;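 note: signal is the first read of a kinetic run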
Spn PMK inh = S. pneumoniae PMK inhibition. inhibition, % at 10 µM. purified PMK, PK/LDH-coupled NADH absorbance 340 nm. 65,000 compounds, 0.49% hits;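 active = top-ranked compounds by inhibition in the single 10 µM screen, taking a fixed number of the strongest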;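 note: 0% = full reaction with DMSO carrier and 100% = background rate without enzyme reaction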
The depositor's hits bear a star; i = inactive; / = not tested or not shown; + = active, no number.

SMILES | Spn DPM-DC inh | NADH enzymes | Abs 340nm | Spn MK inh | Fluor 339 460 | Spn PMK inh
CCc1ccc(N(C(C)=O)C2C=CS(=O)(=O)C2)cc1 (stereo not drawn) | i | 4% | 1 | 8 | 1.1 | 4
Cc1[nH]nc2c1C(c1cccc(O)c1)C1=C(CC(C)(C)CC1=O)N2 (stereo not drawn) | / | 5% | 1.1 | 1 | 5* | 9
Oc1ccc(CN2CCCCC2)nc1-c1ccccc1 | i | 5% | 1.1 | 0 | 3.3* | 0
N#CCSc1nc2ccc(N3CCCCC3)cc2c(=O)n1Cc1ccccc1 | i | 5% | 1.1 | 3 | 3* | 4
CCc1cc2c(=O)c(-c3nc4ccccc4n3C)coc2c(CN2CCOCC2)c1O | i | 12% | 1.2 | 1 | 1.3 | 6
CCCCCn1c(N2CCOCC2)nc2c1c(=O)n(CC(N)=O)c(=O)n2C | i | 4% | 1.1 | 6 | 1.1 | 7
CC(=O)NCCc1ccc(S(=O)(=O)Nc2cccnc2)cc1 | i | 2% | 1.1 | 1 | 1.1 | 6
CCc1cc(=O)oc2cc(C)c3c(C)coc3c12 | i | 14% | 1.1 | 5 | 2.4* | 6
c1ccc2c3c(cc(N4CCOCC4)c2c1)OC1(N2CCOCC2)CCCCC1O3 (stereo not drawn) | / | 10% | 1 | 12 | 3.9* | 7
CC(C)(C)OC(=O)NCCCCCc1nnc(SCC(=O)Nc2cccc(Cl)c2)o1 | i | 6% | 0.99 | 7 | 1.1 | 12
CC1=CCP(=O)(c2ccccc2)C1 (stereo not drawn) | i | 7% | 1 | 2 | 1.1 | 19
COC(=O)c1ccc(COc2ccc(C3C4=C(CCCC4=O)Nc4onc(C)c43)cc2)cc1 (stereo not drawn) | i | 5% | 1 | 0 | 2.4* | 9
COc1ccc(-c2nc3cccc(C)n3c2NCc2ccco2)cc1OC | / | 9% | 1 | 16 | 5.1* | 2
Cc1nc2cc(NC(=O)N3CC4(C)CC3CC(C)(C)C4)ccc2n1C (stereo not drawn) | i | 3% | 1 | 10 | 1 | 1
COc1ccccc1-c1nnc(SCC(=O)NCc2c(C)c(Cl)cc(C(C)C)c2O)o1 | i | 2% | 1 | 2 | 1.1 | 2
Cc1cc2ccccc2c(=O)[nH]1 | i | 6% | 1.1 | 0 | 1.7 | 11
CC1CCc2cccc3c2N1c1cc(C#N)c(C#N)cc1O3 (stereo not drawn) | i | 11% | 1 | 8 | 1.4 | 9
CCN1CCc2c(C#N)c(N3CCCCC3)nc(N3CCOCC3)c2C1 | / | 6% | 1.1 | 11 | 2.3* | 1
COc1ccc(-c2cc(C(F)(F)F)nc(SCC(N)=O)n2)cc1 | / | 11% | 1.1 | 9 | 3.7* | 13
Cc1ccc2nc(NCCO)nc(-c3ccccc3)c2c1 | / | 17% | 1 | 15 | 5* | 18
O=C(c1noc2c1CCCCC2)N1CCN(C(c2ccccc2)c2ccccc2)CC1 | i | 2% | 1 | 7 | 1.1 | 0
CCOC(=O)Cc1c(C)nc(-c2ccccc2)[nH]c1=O | i | 3% | 0.99 | 2 | 1.1 | 8
COc1ccc(NC(=O)C23CCC(C)(C(=O)C2)C3(C)C)cc1 (stereo not drawn) | i | 3% | 1 | 12 | 1 | 21
O=C(COc1ccccc1)Nc1nnc(-c2ccc(Cl)s2)o1 | / | 10% | 1.1 | 7 | 2.1* | 12
Cn1c(C(=O)N2CCCC2)cc2c(=O)n(C)c3ccccc3c21 | i | 14% | 1 | 26 | 1.1 | 6
SMILES | Spn DPM-DC inh | NADH enzymes | Abs 340nm | Spn MK inh | Fluor 339 460 | Spn PMK inh
COc1ccccc1-c1nn2c(C(F)(F)F)nnc2s1 | i | 8% | 1.1 | 0 | 3* | 5
O=C(NCCCN1CCOCC1)c1cc(-c2cccs2)on1 | i | 8% | 0.99 | 18 | 1.1 | 6
CCOC(=O)c1cc2occc2n1CC(=O)N1CCCc2ccccc21 | i | 4% | 1 | 3 | 1.1 | 10
COc1ccc2nc(C)cc(N3CCOCC3)c2c1 | i | 3% | 1 | 10 | 1 | 3
CCOC(=O)c1[nH]nc(C(=O)c2ccc(Br)cc2)c1O | i | 10% | 1.1 | 1 | 1.1 | 29*
O=c1c2ccccc2c(C=NCCO)c(O)n1-c1ccccc1 | i | 0% | 1.1 | 0 | 1.2 | 0
CCN(CC)S(=O)(=O)c1ccc(NC(=O)c2cccc3c2C(=O)N(CCOC)C3)cc1 | + | 9% | 0.98 | 10 | 1.3 | 18
CCOC(=O)N1CCC2(CC1)CC(=O)c1c(ccc3oc(C(=O)O)c(C)c13)O2 | / | 4% | 1 | 9 | 3.4* | 10
CC(C(=O)NC1CCCC1)N(Cc1ccco1)C(=O)c1snc(C(=O)NC2CCCC2)c1N (stereo not drawn) | i | 15% | 1 | 1 | 2.4* | 20
COc1ccc(S(N)(=O)=O)cc1C(=O)NCC1(N2CCCCC2)CCCCC1 | i | 8% | 0.99 | 5 | 1 | 19
COc1ccc(OC)c(N2C(=O)CC(C(C)c3ccccc3)C2=O)c1 (stereo not drawn) | i | 3% | 1 | 0 | 1.1 | 8
O=C(O)CSCCC(=O)Nc1ccc(F)cc1 | i | 11% | 0.99 | 10 | 1 | 23
O=C(Nc1ccon1)c1cc(-c2ccccc2)nc2ccccc12 | i | 3% | 1 | 10 | 1.2 | 10
O=C(CSc1nc(-c2ccncc2)nn1CC(=O)N1CCCCC1)NC1CCCC1 | i | 3% | 1.1 | 8 | 1.1 | 0
COc1ccccc1-c1cn(S(=O)(=O)c2ccc(F)cc2)nc1N | i | 5% | 1 | 12 | 1.1 | 2
Cc1noc(C)c1C(=O)OCC(=O)NCCC1=CCCCC1 | i | 5% | 1 | 0 | 1.1 | 15
CCC(=O)N(CCO)Cc1cc2ccc(C)c(C)c2[nH]c1=O | i | 10% | 1.1 | 10 | 1.6 | 12
CN(C(=O)c1ccncc1)c1nnc(-c2ccncc2)s1 | / | 8% | 0.98 | 7 | 3.6* | 9
CCCCC(=O)Nc1nn(CCC)c2nc3ccccc3cc12 | i | 3% | 0.99 | 5 | 1.4 | 4
O=C1NC(=O)c2cc(NC(=O)C3CCCCC3)ccc21 | / | 4% | 1.1 | 5 | 3.6* | 3

Assay outcomes as filed in PubChem BioAssay.
